Results from PubChem BioAssay (NCI).
Values joined by “and” are separate entries in the source; they are usually repeats but may differ in a detail not shown here. Identical values can stand only once. About 83,000 compounds went through this panel and 20% of them were active in at least one assay; those are over-represented in the sample as a whole.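 Assay: single dose, 48 h. Readout: percent growth (0 = no net growth; negative = cell death). Active: <10.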 Values without a mark were called inactive. Active and inactive are the calls of the source.

System: MDA-MB-468 breast
Test: NCI-60 one-dose screen, 48 h (100 = growth as untreated, 0 = no growth, -100 = all killed)
Settings: 10 µM unless noted

| SMILES | growth |
| --- | --- |
| COc1ccc(S(=O)(=O)NCCNc2nccc(-c3c(-c4ccccc4)nc4sccn34)n2)cc1 | 36.7% |
| O=c1[nH]c(Cl)nc2c1cnn2-c1ccccc1 | 101% |
| O=S(=O)(Nc1ccc(I)c(Cl)c1)c1ccc(-c2cnc(C3CC3)o2)cc1 | -9.49% (active) |
| CCCCCCCCn1ccc2cc(NC(=O)Cn3cc(CN4CCOCC4)nn3)ccc21 | 88.2% |
| CSc1nn(-c2ccccc2)c2ncnc(Oc3ccc(C)cc3)c12 | 93.2% |
| CC(=O)O[C@H]1Cc2c([nH]c3ccccc23)[C@@H](c2ccc(Cl)cc2)N1C(=O)CCNC(C)(C)C | 8.31% (active) |
| CNc1ccc(-c2cc(=O)oc3ccc(Cl)cc23)cc1 | 39.5% |
| Cc1ccc(Cl)cc1NC(=O)c1sc2nc3c(cc2c1N)C(=O)CCC3 | 8.44% (active) |
| CCNCCNc1c(C)c(-c2ccc(C(F)(F)F)cc2)c(C#N)c2nc3ccccc3n12 | 56.1% |
| CCNc1cc(S(=O)(=O)O)ccc1C | 97.2% |
| Cn1cc(-c2csc(-c3cn(C(=O)OC(C)(C)C)c4ccc(Br)cc34)n2)c2cccnc21 | 104% |
| Cc1ccc(-c2nnc(SCc3nc(N)nc(Nc4ccccc4F)n3)n2-c2ccccc2)cc1 | 86.5% |
| O=C(c1cnn2c1NC(c1ccc(F)cc1)C2)N1CCCCC1 (stereo not drawn) | 107% |
| CCCCCCCCCC1=NC(C)(C)CN1C(C)(C)CO | 70.3% |
| CCOC(=O)C1=C(C)N=C2Sc3cccc(OC)c3N2[C@H]1c1ccccn1 | 108% |
| CC(=O)Nc1sc2c(c1-c1nc3ccccc3s1)CNC2 | -3.09% (active) |
| COc1cc2c(c(OC)c1OC)CCC(c1cccc(C(=O)Nc3ccccc3Br)c1)O2 (stereo not drawn) | 85.2% |
| c1ccc2nc(Cn3cc[n+](Cc4ccc5ccccc5n4)c3)ccc2c1 | 1.53% (active) |
| CCc1ccc(C(=O)/C=C/C23c4ccccc4C(c4ccccc42)C2C(=O)NC(=O)C23)cc1 (stereo not drawn) | -15.9% (active) |
| NS(=O)(=O)c1ccc(-n2nc(-c3ccc(Cl)cc3)c3ccccc3c2=O)cc1 | 104% |
| Cc1cc(N)c2cc(NC(=O)/C=C\c3ccccc3Cl)ccc2n1 | -81.1% (active) |

| SMILES | growth |
| --- | --- |
| COc1ccc(C2CC(c3ccc(Nc4nc(NCCO)nc(Nc5ccc(Cl)cc5)n4)cc3)=Nc3c(N)nc(N)nc3N2)cc1 (stereo not drawn) | -23% (active) |
| NC(=NCCCCCCN=C(N)/N=C(\N)Nc1ccc(Cl)cc1)/N=C(\N)Nc1ccc(Cl)cc1 | -69% (active) |
| COc1cc(C2CC(=O)Nc3n[nH]c(-c4ccccc4)c32)cc(OC)c1OC (stereo not drawn) | 38.5% |
| O=C(OCc1ccc2c(Br)cc(Br)c(O)c2n1)N1CCN(C(=O)c2cc3ccccc3[nH]2)CC1 | 21.9% |
| CC/C=C/C/C=C/C/C=C/C/C=C/C/C=C/C/C=C/CCC(=O)Nc1ccn([C@@H]2O[C@H](CO)[C@@H](O)C2(F)F)c(=O)n1 | 21.5% |
| CC1=C(C#N)C(=O)NC(C)C1 (stereo not drawn) | 108% |
| CC1=C2[C@@H](CC1)[C@]1(C)O[C@@](c3ccccc3)(C[C@H]1OC(=O)CO)[C@H]2OC(=O)/C=C/c1ccccc1 | 91.1% |
| O=C1C(SCc2ccccc2)=C(Cl)CN1c1ccc(Cl)cc1 | 16.3% |
| CCOC(=O)c1c(C)nc2ccccc2c1/C=C/c1cccs1 | -2.39% (active) |
| Oc1[nH]c2ccc(Cl)cc2c1N=Nc1nc(N=Nc2c(O)[nH]c3ccc(Cl)cc23)nc(N2CCOCC2)n1 | 23.6% |
| CCOc1ccc2c(c1)CN(Cc1ccc(Cl)cc1)CO2 | 57.2% |
| N=C1/C(=C2\NC3C=CC=CC3S2)C(c2ccc(Cl)cc2)C2C(=O)N(c3ccccc3)C(=S)N12 (stereo not drawn) | 97.9% |
| COc1cc(Cn2cc3c(c2)-c2onc(CO)c2CC3)cc(OC)c1OC | 81.6% |
| C[N+](C)(C)c1ccc(CC2c3ccccc3-c3ccccc32)cc1 | -24.1% (active) |
| COc1nc(Nc2cccc(C(F)(F)F)c2)nc(OC)n1 | 112% |
| C[N+](C)(C)C(=O)c1ccccc1 | 101% |
| N#Cc1nc(-c2ccccc2)oc1N1CCC(C2(C(F)(F)F)N=N2)CC1 | 112% |
| COc1cc2c(cc1O)CC[C@@H]1[C@@H]2CC[C@]2(C)[C@@H](NCCN(C)C)CC[C@@H]12 | -85.1% (active) |
| COC(=O)[C@]12CC[C@@H](C)[C@H](C)[C@@H]1C1=CC[C@@H]3[C@@]4(C)C(C=O)=C[C@@](C)(COS(C)(=O)=O)[C@@H]4C(=O)C[C@@]3(C)[C@]1(C)CC2 | 38% |
| CC[C@H](C)[C@H](N)C(=O)O | 99.9% |
| CC1(C)CC[C@]2(C(=O)O)CC[C@]3(C)C(=CC[C@@H]4[C@@]5(C)Cc6c([nH]c7ccccc67)C(C)(C)[C@@H]5CC[C@]43C)[C@@H]2C1 | 53.4% |

| SMILES | growth |
| --- | --- |
| O=S(=O)(NCCCNc1nccc(-c2c(-c3cccc(F)c3)nc3occn23)n1)c1cccc2ccccc12 | 15.3% |
| COc1ccccc1-n1c(-c2cc(O)ccc2C)cn2c3c(=O)[nH]c(=O)n(C)c3nc12 | 92.3% |
| COc1cc(-c2c3c(c(Br)n2Cc2ccccc2)-c2nc(N)sc2CC3)cc(OC)c1OC | 73.4% |
| CCCCCOc1ccc(/C=N/Nc2cc(C)nc3ccc(Cl)cc23)cc1 | -29% (active) |
| CC(=O)Nc1ccc(S(=O)(=O)N/N=C(\C)c2ccc(C)cc2C)cc1 | 112% |
| COC1=CC(=O)OC(c2ccc(OC)cc2)C1 (stereo not drawn) | 112% |
| COc1ccc(Nc2ccnc(N3CCN(c4ccnc5cc(Cl)ccc45)CC3)n2)cc1 | -16% (active) |
| O=C(/C=C1\C=CN(CCCCO)c2ccccc21)n1ccc2ccccc21 | 98% |
| O=C(CC(O)c1ccncc1)c1ccccc1 (stereo not drawn) | -50.3% (active) |
| C=C1C(=O)O[C@H]2[C@H]1CC/C(CNS(=O)(=O)c1cccc3ccccc13)=C\CC[C@@]1(C)O[C@@H]21 | 1.44% (active) |
| COc1ccc2cc(-c3ccc(-c4ccc(C(=N)N)s4)s3)ccc2c1 | -51.7% (active) |
| Cn1c(=O)c2nc3c(=O)n(C)c(=O)n(C)c3nc2n(C)c1=O | 92.1% |
| O=C(CN1C(=O)S/C(=C\C(Cl)=C\c2ccccc2)C1=O)NC1C=CS(=O)(=O)C1 (stereo not drawn) | -54.5% (active) |
| c1cnc2c(-c3nc4ccc5[nH]ncc5c4c4c3CCCC4)c[nH]c2c1 | 10.9% |
| CC1(C)CC[C@]23CC[C@]4(C)[C@H](CC[C@@H]5[C@@]6(C)CCCN(CO)C(C)(C)[C@@H]6CC[C@]54C)[C@H]2[C@H]1OC3 | 84.9% |
| O=C(c1ccc(O)cc1)[C@@H]1[C@@H]2CCCN2[C@@]2(C(=O)N(C(=O)c3ccc(F)cc3)c3ccccc32)[C@H]1c1ccc(F)cc1 | 92.4% |
| CCCCNCC(=O)Nc1ccc(C(=O)OCC)cc1 | 103% |
| O=C1c2cc([N+](=O)[O-])ccc2-c2cc(Cl)c(NC(=O)C(F)(F)F)cc21 | -17.9% (active) |
| CCCCCN1C=C/C(=C\C(=O)N2CCCc3ccccc32)c2ccccc21 | 40% |
| CC/C(=C(/c1ccc(O)cc1)c1ccc(OCCN2CCCCC2)cc1)c1ccc(OC)cc1 | 60.7% |
| CC1C2CCC(C2)C1COCCOCCO (stereo not drawn) | 102% |

| SMILES | growth |
| --- | --- |
| COc1cc2nnc3c4cccnc4[nH]c3c2cc1OC | -69.9% (active) |
| CNCCn1c(=O)c2cc(OC)c(OC)cc2c2ccc3cc4c(cc3c21)OCO4 | -53.9% (active) |
| CC(C)CCSC1=CC(=O)c2ccccc2C1=O | -84.1% (active) |
| CCSc1sc(-c2ccc(C)cc2)nc1[P+](c1ccccc1)(c1ccccc1)c1ccccc1 | -61.4% (active) |
| N=C(N)c1ccc(-c2ccc(-c3ccc(Cl)cc3)o2)o1 | -21.5% (active) |
| CC1(C)CC[C@]2(C(=O)O)CC[C@]3(C)C(=CC[C@@H]4[C@@]5(C)CC/C(=N\OCCC#N)C(C)(C)[C@@H]5CC[C@]43C)[C@@H]2C1 | 106% |
| O=C(c1nc2ccccc2[nH]1)C1C(c2ccc(Br)cc2)C2CC3CCCC[C@H]3N2[C@@]12C(=O)Nc1cc(Cl)ccc12 (stereo partly drawn) | 12.5% |
| CCC(=O)Oc1c(C)cc(O)c2ccccc12 | 5.03% (active) |
| CCNCc1c(-c2cccc(OC(F)(F)F)c2)[nH]c2ccc(N3CCCC3)cc2c1=O | 36.6% |
| CC(=O)OCC1OC(OC2=C(CC=C(Cl)Cl)C(=O)c3ccccc3C2=O)C(OC(C)=O)C(OC(C)=O)C1OC(C)=O (stereo not drawn) | -61.7% (active) |
| COc1ccc(-c2nn3c(-c4ccccc4F)nnc3s2)cc1 | 6.82% (active) |
| CCc1n(Cc2ccc3ccccc3n2)cc[n+]1Cc1ccc2ccccc2n1 | -30.1% (active) |
| Cc1ccc(C)c(-c2csc(Nc3ccc(C)c(C)c3)n2)c1 | 14.5% |
| N#Cc1c(N)nc(NCCO)nc1-c1ccc(F)cc1 | 102% |
| O=C(CN1CCOCC1)NNc1ncnc2ccccc12 | 55.9% |
| CC(CCC(=O)O)(NC(=O)c1ccc([N+](=O)[O-])cc1)C(=O)O (stereo not drawn) | 112% |
| O=C(/C(=C/c1ccccc1)CN1CCCCC1)c1ccccc1 | -72.8% (active) |
| COc1ccc(/C=C/C(=O)c2ccc(Nc3ncnc4ccccc34)cc2)cc1OC | 60.7% |
| O=C1/C(=C/c2ccccc2)CN(C(=O)CCN2CCC(=NO)CC2)C/C1=C\c1ccccc1 | -22.7% (active) |
| O=C(Nc1cc(C(F)(F)F)cc(C(F)(F)F)c1)c1cc(Cl)ccc1O | -24% (active) and -1.83% (active) |
